Hits are enriched below; roughly 1.3% of the tested compounds scored in any of these assays.
Mito fusion act – blocks mitochondrial division or promotes mitochondrial fusion | Potency, µM (top dose mostly 46.1 µM), for inactives: at the highest dose growth rescue (activation), hits mostly activators | hit rate 0.23% among 320,000 | S. cerevisiae fusion-defective mutant growth rescue, CellTiterGlo 48 h; also: potency is read from the fitted curve at half-maximal effect; % of control where 0% means no effect; nearly all actives have a fitted effect of over 45% in size
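Read-out: ATP-based luminescence (CellTiterGlo, 10 min ambient) reporting growth of fusion-defective ts yeast after 48 hours at 37C on glycerol/ethanol YPEG medium in the presence of compound.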
BRCA1 expr act – BRCA1 expression activation. MCF7-BRCA1-FFLuc reporter, luminescence, 48 h; response scale: scaled: vehicle 0%, 10 µM genistein 100%. Potency, µM (series often up to 46.1 µM), without a hit: top-dose activation, actives largely listed as activators. hit rate 1.1% among 380,000; also: potency is read from the fitted curve at half-maximal effect; nearly all actives have a fitted effect of over 80% in size
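Compounds are tested at multiple concentrations on MCF7 BRCA1-luciferase reporter cells seeded at 2000 per well; after 48 h, a single luminescence end-point is taken and curves fitted to the normalized data.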
IL2 activator – activators of IL-2; IL-2 activation reporter assay, cell-based qHTS; stimulated with anti-CD3/CD4/CD28 beads; in transgenic mouse T cells; activation, % (series mostly up to about 46 µM); hit rate 0.065% among 360,000; AID 652025; in the data active = activation above about 50%; inconclusive = mostly about 30% to 49%; also: 0% is about no effect
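Using fluorescent plate cytometry, EGFP and DsRed are detected in transgenic mouse T cells stimulated 18 h at 37 degrees C with antibody-coated beads after 60 min compound pretreatment.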
p53 reactivator – re-activators of mutant p53. H1299 p53-A138V BP100-luciferase reporter, luminescence, 24 h. Potency, µM (doses to about 92.2 µM), for inactives: at the highest dose activity change, positive = activation, most hits filed as activators. hit rate 0.063% among 320,000; also: potency is read from the fitted curve at half-maximal effect; % of control where 0% means no effect; nearly all actives have a fitted effect of over 45% in size
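H1299 (p53-null), stable ts p53-A138V + BP100-Luc; 1000 cells/well, Opti-MEM/10% FBS; cpd 4 pt, 1:5; 24 h, 37 deg C, 5% CO2; detection reagent 10 min RT; luminescence.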
TCR act – activates T cell receptor signaling | primary human leukocytes, anti-CD3, IL-2 HTRF, 48 h | 330,000 tested, under 10 active | Potency, µM (top dose mostly 9.22 µM), without a hit: at the top dose activation of IL-2 secretion, most hits filed as activators; also: % of control where 0% means no effect
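TCR engagement came from a-CD3 beads alone, with compounds added to primary human leukocytes for 48 hr. Secreted IL-2 bridged europium cryptate- and d2-labelled anti-IL-2 antibodies, giving FRET emission at 665nm after 320nm excitation.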
* hit, by the source's call; ? = inconclusive; nt = no result shown; [ ] = another dose, or the depositor's remark. Unless noted, calls follow the shape of the dose curve; as a rule, active = well fitted curve in the direction sought with a large enough effect; inconclusive = small, poorly fitted or top-dose-only effect, or another doubt; inactive = no such curve, though single readings can be large; an effect the other way counts as inactive or inconclusive.

SMILES | Mito fusion act | BRCA1 expr act | IL2 activator | p53 reactivator | TCR act
COc1ccc(NC(=S)N2CCC(c3ccc(C)cc3)C2)cc1 (stereo not given) | -5% | 47% | 0 | 7% | 2%
CC(C)(C)c1ccc(C(=O)C[n+]2cc(Br)cc(Br)c2)cc1 | nt | 0% | nt | nt | nt
COc1ccc2c(c1)S/C(=C\C(=O)c1ccncc1)N2C | -12% | 4.5µM* | 0 | 22% | -2%
CCOC(=O)c1ccc(OS(=O)(=O)c2ccccc2)c(OC)c1 | 1% | 5.6µM* | -1 | ? | -6%[46.1 µM]
COc1cc(/C=c2\sc3nc(=O)c(-c4ccccc4)nn3c2=O)ccc1OCCC(C)C | 0% | 22% | 100* | ? | 1%[46.1 µM]
CC(=O)C(C)Oc1ccc2c3c(c(=O)oc2c1)CCCC3 (stereo not given) | -2% | 11µM* | -3 | 25% | -1%
Cc1ccc2cc(NC(=O)c3ccc(C(C)(C)C)cc3)ccc2n1 | 13% | ? | -2 | 9% | -2%
N/C(=N\OC(=O)c1ccccc1Cl)c1ccccn1 | -3% | -45% | 3 | -6% | -6%
C#CC(C)(C)NC(=O)c1ccc(-c2ccccc2F)cc1 | 2% | 13µM* | -3 | 0% | -2%
Cc1ccc(N=Cc2ccc(N(C)C)cc2)cc1 | -1% | 0% | 0 | 9% | 2%
CC1CN(S(=O)(=O)c2cccc(-c3cn4ccccc4n3)c2)CC(C)O1 (stereo not given) | 2.8µM* | -53% | -4 | 5% | -5%
O=c1c2cccnc2n(Cc2ccc(Cl)cc2)c(=O)n1Cc1ccc(F)cc1 | nt | 0% | nt | nt | nt
CN(C)S(=O)(=O)c1cccc(C(=O)NC(=S)N(CCC#N)Cc2cccnc2)c1 | 5% | -2% | 6 | -2% | 4%
O=C(O)c1cc2c(=O)c3ccccc3oc2nc1C(F)(F)F | -11% | 8% | 0 | 1% | -6%
COc1ccccc1/C=C/C(=O)c1ccccc1 | -44% | 3% | 0 | 32µM* | 0%
S=c1[nH]cnc2sc(-c3ccccc3)cc12 | -3% | 11µM* | -1 | 10% | 6%
COc1ccc(OCc2cc(C(=O)NC(C)Cc3cnccn3)no2)c(Cl)c1 (stereo not given) | 4% | 11µM* | -3 | ? | 6%
Cc1ccc(Cl)c2c(N=Nc3ccccc3)c(O)[nH]c12 | 0% | 44% | 170* | 47% | nt
Cc1nc2ccc(NC(=O)CCS(=O)(=O)c3ccccc3)cc2s1 | 7% | ? | -4 | ? | -1%[46.1 µM]
Cc1cc(C)c2c(N)c(C(=O)NNC(=O)c3ccccc3)sc2n1 | 1% | 8.9µM* | -1 | 4% | nt
Cn1c(-c2cccs2)nc2ccccc21 | -4% | 7.9µM* | 4 | 24% | 1%
Cc1cc(O)c(-c2cc(C(=O)Nc3cccnc3)[nH]n2)cc1C | -2% | 5.6µM* | 1 | 9% | 1%
O=C(Nc1ccccc1N1CCCCC1)c1ccc([N+](=O)[O-])o1 | 5.6µM* | -68% | -7 | ? | -3%
COc1cccc(Cn2cnc3c(sc4nc(C)cc(C)c43)c2=O)c1 | 20% | -14% | 6 | -2% | -4%
Cc1cc(NCCOCCO)n2ncc(-c3ccc(Cl)cc3)c2n1 | 14% | 24% | 3 | 40µM* | 3%
SMILES | Mito fusion act | BRCA1 expr act | IL2 activator | p53 reactivator | TCR act
Cc1ccccc1C(=O)Nc1ccc2c(c1)nc(CCNC(=O)c1ccco1)n2C | 0% | 44% | -2 | 8% | -5%
Cc1nc2ccc(NC(=O)c3ccccc3)cc2s1 | -3% | 3.5µM* | -1 | 9% | 3%
COc1ccc(CNC(=O)C(C#N)c2nc3ccccc3nc2N2CCCC2)cc1 (stereo not given) | 1% | -25% | 122* | -10% | -50%
CCCN1CNc2c(c(=O)[nH]c(=S)n2CCc2c(C)cccc2C)C1 | nt | 21% | nt | nt | nt
CSCCC(=O)Nc1ccc(C(C)=O)cc1 | 0% | 13µM* | -1 | ? | 5%
O=C(Nc1ccc2c(c1)CCC2)c1cnn2c1NC(=C1CC1)C=C2C(F)F | nt | 3% | nt | nt | nt
CCC(=O)NCCc1nc2cc(NC(=O)COc3ccccc3)ccc2n1C | -32% | 8.9µM* | 3 | ? | -8%
COc1ccc(Nc2nc(CC(C)=O)ns2)cc1 | -2% | 10µM* | 0 | ? | 4%[46.1 µM]
Cc1cccc2c1OCC/C2=N\NC(=O)COc1ccccc1 | 0% | 11µM* | -1 | 6% | -1%
